Data taken from PubChem BioAssay (NCI).
This is part of a sample that, as a whole, favours compounds with a hit. Of some 83,000 tested, about 20% had one in any assay.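 Assay: single dose, 48 h. Readout: percent growth (0 = no net growth; negative = cell death). Active: <10.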 Active and inactive are the calls of the source.

Legend:
Test in all cases: NCI-60 one-dose screen, 48 h (100 = growth as untreated, 0 = no growth, -100 = all killed)
Details in all cases: 10 µM unless noted
[1] = system: NCI-H23 lung
[2] = system: NCI-H226 lung
[3] = system: NCI-H322M lung
[4] = system: HOP-62 NSCLC
[5] = system: NCI-H460 lung
[6] = system: HOP-92 NSCLC
[7] = system: NCI-H522 lung
[8] = system: A549/ATCC NSCLC
[9] = system: 786-0 renal
[10] = system: COLO 205 colon
[11] = system: DU-145 prostate
[12] = system: K-562 leukemia
[13] = system: MALME-3M melanoma
[14] = system: MDA-MB-231 breast
[15] = system: RXF 393 renal
[16] = system: SF-268 CNS
[17] = system: SF-295 CNS
[18] = system: SF-539 CNS
[19] = system: UACC-257 melanoma
[20] = system: M14 melanoma

Measured: growth

COc1nc(/C=C\Nc2ccc3c(c2)OCCOCCOCCOCCO3)nc(OC)n1
inactive: [1] 85.7% | [2] 103% | [3] 90.5% | [4] 109% | [5] 97.3% | [6] 95.7% | [7] 109% | [8] 99.2% | [9] 97.7% | [10] 109% | [11] 97.2% | [12] 101% | [13] 85% | [14] 91.2% | [15] 100% | [16] 92.8% | [17] 91.2% | [18] 96.9% | [19] 105% | [20] 96.4%

COc1ccc(NC(=O)c2ccc(Nc3ncnc4c3cnn4-c3cccc(F)c3)cc2)cc1
inactive: [1] 103% | [2] 103% | [3] 103% | [4] 101% | [5] 102% | [6] 96.4% | [7] 96.9% | [8] 101% | [9] 104% | [10] 109% | [11] 103% | [12] 94.8% | [13] 92.6% | [14] 92% | [15] 90.2% | [16] 99.1% | [17] 98.3% | [18] 96.5% | [19] 97.9% | [20] 98.4%

CCOC(=O)c1c(NC(=O)c2ccccc2)sc2c3c(ccc12)OCN(C)C3
active: [3] -11.3% | [5] -67.9% | [6] -4.6% | [7] -51.4% | [9] -79% | [10] -54.7% | [12] -53.3% | [13] -89.2% | [14] -74.7% | [15] -73% | [16] 9.19% | [17] -76.8% | [18] -43.7% | [19] -62.2% | [20] -74.2%
inactive: [1] 12.8% | [2] 87.8% | [4] 52.2% | [8] 22.2% | [11] 11.6%

COc1ccc(Nc2ncc(C#N)c(NCCCNC(=O)C3CCC3)n2)cc1
inactive: [1] 67.6% | [2] 49% | [3] 80.8% | [4] 31.4% | [5] 41.7% | [6] 64.3% | [7] 85.1% | [8] 61.2% | [9] 50.4% | [10] 33.3% | [11] 60.7% | [12] 50.4% | [13] 78.8% | [14] 56.5% | [16] 30.7% | [17] 76.8% | [18] 28.5% | [19] 113% | [20] 70.9%
active: [15] -4.62%

CNC(=O)c1cc(Oc2ccc3c(c2)sc2nc(-c4cc(C(F)(F)F)cc(C(F)(F)F)c4)cn23)ccn1
inactive: [1] 44.8% | [2] 26.8% | [3] 89.8% | [4] 25.4% | [5] 38.3% | [6] 27% | [7] 35% | [8] 39.5% | [9] 61.3% | [10] 55.3% | [11] 67.7% | [12] 29.4% | [13] 47.1% | [14] 48.2% | [15] 79.8% | [16] 65.1% | [17] 36.2% | [18] 52.4% | [19] 34.5% | [20] 69.3%

C=CC(CC(c1ccccc1)(c1ccccc1)c1ccccc1)N(CC)CC (stereo not given)
inactive: [1] 71.7% | [2] 75.7% | [3] 90% | [4] 87.5% | [5] 62.6% | [6] 54.8% | [7] 84.1% | [8] 82.5% | [9] 67.8% | [10] 64.5% | [11] 58.8% | [12] 25.4% | [13] 54% | [14] 53.4% | [15] 40.6% | [16] 73.9% | [17] 78.8% | [18] 69.1% | [19] 79.3% | [20] 30.1%

CC(C)Cc1nc(Nc2ccccc2)[nH]c(=O)c1C#N
inactive: [1] 33.8% | [2] 58.1% | [3] 61% | [4] 82.7% | [5] 59.8% | [7] 17.3% | [8] 57.3% | [9] 72.6% | [10] 49.7% | [11] 70.8% | [12] 48.8% | [13] 72.6% | [14] 47.9% | [15] 67.4% | [16] 63.3% | [17] 58.7% | [18] 50.7% | [19] 81.2% | [20] 53.2%
active: [6] -14%

CCSc1ccnc(N)n1
inactive: [1] 120% | [2] 101% | [3] 106% | [4] 94% | [5] 113% | [6] 98% | [7] 105% | [8] 118% | [9] 98.3% | [10] 125% | [11] 105% | [12] 121% | [13] 86.3% | [14] 104% | [15] 125% | [16] 93.9% | [17] 105% | [18] 105% | [19] 102% | [20] 112%

COC(=O)Cn1c2c(c3c(OC)cccc31)C(=O)c1ccccc1-2
inactive: [1] 91.2% | [2] 91.4% | [3] 113% | [4] 87% | [5] 112% | [6] 70.3% | [7] 101% | [8] 100% | [9] 86.6% | [10] 104% | [11] 104% | [12] 91.7% | [13] 95.5% | [14] 98.5% | [15] 114% | [16] 97% | [17] 107% | [18] 101% | [19] 101% | [20] 103%

COc1ccc(C/C(C)=C(\c2ccc(O)cc2)c2ccc(OCCN3CCCCC3)cc2)cc1
inactive: [1] 90.1% | [2] 103% | [3] 93.8% | [4] 95.6% | [5] 72.6% | [6] 72.3% | [7] 87.7% | [8] 79.2% | [9] 76.8% | [10] 89.4% | [11] 90.8% | [12] 22.8% | [13] 87.6% | [14] 104% | [15] 79.9% | [16] 81.7% | [17] 98.8% | [18] 83% | [19] 110% | [20] 40.4%

COC(=O)[C@@]12CC=C(C)[C@]3(C[C@H](c4ccoc4)OC3=O)[C@H]1C=C[C@@H](O)[C@@]2(O)C(=O)OC
inactive: [1] 100% | [2] 116% | [3] 88.7% | [4] 91.3% | [5] 111% | [6] 102% | [7] 66.3% | [8] 84.9% | [9] 97.4% | [10] 110% | [11] 98.3% | [12] 94.1% | [13] 104% | [14] 110% | [15] 114% | [16] 98.1% | [17] 96.4% | [18] 98.7% | [19] 82.1% | [20] 101%

O=C(NCCNC(c1ccccc1)C(NCCNC(=O)c1ccccc1)c1ccccc1)c1ccccc1 (stereo not given)
inactive: [1] 83.3% | [2] 100% | [3] 95.7% | [4] 104% | [5] 59.6% | [6] 84.8% | [7] 69.4% | [8] 106% | [9] 106% | [10] 106% | [11] 19.8% | [12] 81.6% | [13] 101% | [14] 98% | [15] 72.9% | [16] 99.7% | [17] 81.8% | [18] 103% | [19] 96.9% | [20] 86.3%

CCOC(=O)C1=C(c2ccccc2)N=C2N(c3ccccc3)N=C(C(C)=O)N2C1c1ccc(F)cc1 (stereo not given)
inactive: [1] 105% | [2] 97.7% | [3] 99.2% | [4] 98.6% | [5] 100% | [6] 93.3% | [7] 97.3% | [8] 101% | [9] 99.6% | [10] 113% | [11] 106% | [12] 96.3% | [13] 97.7% | [14] 98.8% | [15] 75.5% | [16] 99.2% | [17] 98.6% | [18] 101% | [19] 113% | [20] 101%

C[N+]1=C(/C=C/c2ccccc2Cl)C(C)(C)c2ccccc21
inactive: [1] 74.3% | [2] 80% | [3] 98.6% | [4] 98.7% | [5] 103% | [6] 90.1% | [7] 81.8% | [8] 92.5% | [9] 95.9% | [10] 95.9% | [11] 94.5% | [12] 77.3% | [13] 98.4% | [14] 98% | [15] 89.2% | [16] 96.7% | [17] 103% | [18] 101% | [19] 92% | [20] 97.8%

CC1(C)CC[C@]23CC[C@]4(C)[C@H](CC[C@@H]5[C@@]6(C)CCNCC(C)(C)[C@@H]6CC[C@]54C)[C@H]2[C@H]1OC3
inactive: [1] 95.6% | [2] 96.7% | [3] 99.8% | [4] 97% | [5] 23.7% | [6] 98.9% | [7] 90.1% | [8] 79.3% | [9] 101% | [11] 98.5% | [12] 16.9% | [13] 104% | [14] 96.6% | [15] 101% | [16] 111% | [17] 108% | [18] 99.5% | [19] 92.5% | [20] 92.8%
active: [10] -21%
